We go through 63 sequences from PMC7819943, “Rice protein-binding microarrays: a tool to detect cis-acting elements near promoter regions in rice”.

In all, about 35,000 sequences were measured (“fluorescence intensity (a.u.)”: median about 10,000, highest 2% from about 52,000 on). This is one part of a sample in which the highest values are shown more often than they occur.

For the experiment, the target named is T1, OsWOX13 (Oryza sativa, UniProt Q5QMM3 1-267).
T1 sequence: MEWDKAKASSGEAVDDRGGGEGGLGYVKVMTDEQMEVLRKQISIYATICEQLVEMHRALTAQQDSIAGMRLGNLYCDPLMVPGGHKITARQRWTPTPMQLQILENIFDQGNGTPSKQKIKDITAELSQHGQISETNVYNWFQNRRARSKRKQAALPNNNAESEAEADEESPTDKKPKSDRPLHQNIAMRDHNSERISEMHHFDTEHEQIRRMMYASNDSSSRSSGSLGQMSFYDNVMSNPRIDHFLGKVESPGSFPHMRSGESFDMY
The experiment can be described thus: protein-binding microarray (RPBM); PBS, 2% BSA, 51.3 ng/ul salmon testes DNA, 50 uM zinc acetate, 200 nM TF, 25 C, 1 h; high values mean tight binding. To be noted: protein: recombinant; tags: N-terminal polyhistidine and DsRed monomer fusion (pET32a); label: CyDye5-dUTP incorporated in the synthesized complementary strand; 3' TTTTT single-stranded linker to array surface; dsDNA, one strand shown. An outline of the steps:
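Polyhistidine-tagged DsRed fusions of transcription factors, joined at the N-terminus, were expressed in E. coli BL21-CodonPlus and isolated on Ni–NTA. They were incubated at 200 nM for 1 h at 25 °C on a custom Agilent array, double-stranded and BSA-blocked, in PBS with 2% BSA, salmon testes DNA and 50 µM zinc acetate. The binding signal is per-feature fluorescence intensity (arbitrary units) read on an Axon 4000B scanner after washing.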
With “TCTGTCTGATTTGTAATCTTTTCCCTTGGCTTTGAGCGTGCGGAGTCACCTAGTGCAG”, the binding signal was 29400 fluorescence intensity (a.u.). With “TATTATTTATTTTGTTTGTGATTTGCTTTGTTATTAATAGCGGAGTCACCTAGTGCAG”, the binding signal was 8380 fluorescence intensity (a.u.). On to “ATTTAATTTAATTTAATTGTTCCTCCTCTTCTTCTTCTCTCGGAGTCACCTAGTGCAG”, for which the binding signal was 41000 fluorescence intensity (a.u.). Regarding “AAGATACGTGATTGAAATCATTCCATTATGGACGACATTGCGGAGTCACCTAGTGCAG”, the binding signal was 54000 fluorescence intensity (a.u.). Consider “TCTAAATTTAACTTGCATCACATTAGTTCTGGAAAGAGCACGGAGTCACCTAGTGCAG”, for which the binding signal is 12200 fluorescence intensity (a.u.). Regarding “AATTGCGTGATTGTGCTAATCAAAATGCAGAATTGGATATCGGAGTCACCTAGTGCAG”, the binding signal is 23000 fluorescence intensity (a.u.). The value for “TTACTCGTCAATCCACCGATTACAGCTATCTCAAACGGAGCGGAGTCACCTAGTGCAG” was 8630 fluorescence intensity (a.u.). With “TACTATGATTTTCTTTGAATTCAGGTCCTTGCGATTCCAGCGGAGTCACCTAGTGCAG”, the binding signal was 3510 fluorescence intensity (a.u.). For “TTTATAATAGTTAATATTTAATTGATCATTTGCTAATGAGCGGAGTCACCTAGTGCAG”, the binding signal is 24900 fluorescence intensity (a.u.). Regarding “ATTGATGGGTACATTGAGATGGAGCTGTTTGGACAAGTTGCGGAGTCACCTAGTGCAG”, the binding signal is 7520 fluorescence intensity (a.u.). Regarding “CATAAATTAATTTGTTCACGTCACATTATATACAGTTGTACGGAGTCACCTAGTGCAG”, the binding signal was 55000 fluorescence intensity (a.u.). Regarding “TCTCATTGACAAGCCAACAAACGCACAGTGTGACAAGCTCCGGAGTCACCTAGTGCAG”, the binding signal was 3600 fluorescence intensity (a.u.).

With “TGTAATCTATCAAGAATCCATTACTGAGACACAAATGCATCGGAGTCACCTAGTGCAG”, the binding signal is 4280 fluorescence intensity (a.u.). On to “CTCTTGATTGCGGCGCGACTGCGAGCGAGAGAGCTTCACGCGGAGTCACCTAGTGCAG”, for which the binding signal was 20500 fluorescence intensity (a.u.). Consider “CTCTAATGAATGTGCATGTTATGTTTCCAAATCTCACTAGCGGAGTCACCTAGTGCAG”, for which the binding signal was 3850 fluorescence intensity (a.u.). For the sequence “TATAAATAACTTTGAAGATTGAATCGACATATCATACGATCGGAGTCACCTAGTGCAG”, the binding signal was 21200 fluorescence intensity (a.u.). With “ATATGATTATGTGATAATGTTTGAGAGTACAAACAAATGACGGAGTCACCTAGTGCAG”, the binding signal was 19000 fluorescence intensity (a.u.). In the case of “GTTTGATTGATTGATTTCGTGTACCATGCGGACTTCAGATCGGAGTCACCTAGTGCAG”, the binding signal was 65100 fluorescence intensity (a.u.). In the case of “GGCGTTAATCACGTGATGGGCATGGATAGTGATTTAGATTCGGAGTCACCTAGTGCAG”, the binding signal is 13900 fluorescence intensity (a.u.). Regarding “TCTAGATTTGATCATTTTGACCTCTTGCTCCGTTAGATCTCGGAGTCACCTAGTGCAG”, the binding signal is 9940 fluorescence intensity (a.u.). As to “ATGCAAAGTTGCAGGGATTGATTGGCTGTTTCGTTTGCTACGGAGTCACCTAGTGCAG”, the binding signal is 21800 fluorescence intensity (a.u.).

With “CCTCCTCATCATGGCTTAATTAATTAATACTCCTAGCTGCCGGAGTCACCTAGTGCAG”, the binding signal was 29000 fluorescence intensity (a.u.). “AAGAAGAATCTATCTATCTATCTATCTATCAATCTCTATACGGAGTCACCTAGTGCAG”: the binding signal was 3320 fluorescence intensity (a.u.). With “GATTAATTAGGCTTCATAAATTCGTCTCGCAGTTTACAGGCGGAGTCACCTAGTGCAG”, the binding signal is 30800 fluorescence intensity (a.u.). The value for “ATTGATTAGTAGTAATTAATTAGTTATAAACTACACGCGCCGGAGTCACCTAGTGCAG” was 58700 fluorescence intensity (a.u.); that for “CAAAATTTGATGAATGGAAGGGTCGAAACTGAGTGATTGCCGGAGTCACCTAGTGCAG” was 23600 fluorescence intensity (a.u.). On to “TAATGTGTGTGTATAATTAATTAAGCAGTGAAGTGAATCGCGGAGTCACCTAGTGCAG”, for which the binding signal is 5650 fluorescence intensity (a.u.).

“CTAATTAATTTGTTCCCTTAATTGGCACTTTGAATCTAAGCGGAGTCACCTAGTGCAG”: the binding signal was 58300 fluorescence intensity (a.u.). As to “GGGACAATCAGGGATTGTATGGTTTGAAGCTGATTTTGGCCGGAGTCACCTAGTGCAG”, the binding signal was 3320 fluorescence intensity (a.u.). In the case of “ACATATCTTAAGATTGATGAAGTCACCACGAACGCCTCGCCGGAGTCACCTAGTGCAG”, the binding signal was 11700 fluorescence intensity (a.u.). The value for “CACGAAATTAATTTAGCTCTACATCCGTTCTGTTTATGAACGGAGTCACCTAGTGCAG” was 8960 fluorescence intensity (a.u.). Regarding “GTGTAATTACACTACGATTGTACTGTAATTACATCTGTCACGGAGTCACCTAGTGCAG”, the binding signal was 29900 fluorescence intensity (a.u.). “TAGCTGATTATTACAGATGTTGGAGGATGAATAATTGTGACGGAGTCACCTAGTGCAG”: the binding signal is 13500 fluorescence intensity (a.u.). As for “CTGATTTGACTGAATGAATGAATTAATTAATGAGATGTATCGGAGTCACCTAGTGCAG”, the binding signal is 61600 fluorescence intensity (a.u.). With “AGTCTAATTGAGTGATTGTATACATGTTCAATGTTCATGGCGGAGTCACCTAGTGCAG”, the binding signal is 65300 fluorescence intensity (a.u.). The value for “CTTAATTACAAATTTGAAATTAATTTGCTAGGTATGTTTACGGAGTCACCTAGTGCAG” was 63900 fluorescence intensity (a.u.); that for “TCTGATTGCTGTTAGTTGTTGATGAGATGGAGATGGAGATCGGAGTCACCTAGTGCAG” was 39900 fluorescence intensity (a.u.); that for “TATAAAATTATAGATAATATAACATGTTTGCATGATGTTTCGGAGTCACCTAGTGCAG” was 5670 fluorescence intensity (a.u.). Consider “TAGTGTAATTTAACACTTAATTAGCCACATTTGTTACACACGGAGTCACCTAGTGCAG”, for which the binding signal was 61900 fluorescence intensity (a.u.). On to “ATATAGTTACCAAAATTTGACAGCAAACTAAATGTAGCCACGGAGTCACCTAGTGCAG”, for which the binding signal is 7890 fluorescence intensity (a.u.). On to “ATAAATTACTTTTCGTTTGCAAATATGCTGTTTGAATAAGCGGAGTCACCTAGTGCAG”, for which the binding signal is 13300 fluorescence intensity (a.u.).

Take “GCTTGACGACACCATTCGGATTGTTCCATCACTTCCATACCGGAGTCACCTAGTGCAG”: the binding signal is 3540 fluorescence intensity (a.u.).

“TATTAAGAATTAGATTAGGATTAGGATTGTGTCAATGTTCCGGAGTCACCTAGTGCAG”: the binding signal is 4860 fluorescence intensity (a.u.). As for “CATAATTGGTAAATTTGCGGGTTCAATTCCTGCTGGATGCCGGAGTCACCTAGTGCAG”, the binding signal was 59500 fluorescence intensity (a.u.).

As to “TCATAATTAATTAGAAGTGGCTGCATGTGAGAATGTTTGGCGGAGTCACCTAGTGCAG”, the binding signal is 53800 fluorescence intensity (a.u.).

In the case of “CTTTACAATTAATACATGTTCCACTTGTCTCTCTCACAGACGGAGTCACCTAGTGCAG”, the binding signal was 4970 fluorescence intensity (a.u.).

For “TTTGATGGGAATTTGTTTCAGATATGCTTACGTGCACATACGGAGTCACCTAGTGCAG”, the binding signal is 13800 fluorescence intensity (a.u.).

Take “TAGATAGATAGAAGATAATAGAAGATAGATAATAGAAGATCGGAGTCACCTAGTGCAG”: the binding signal is 10200 fluorescence intensity (a.u.). For the sequence “TTAATTGATTCCATGAAGGTATAATGATACTTTTATGGTACGGAGTCACCTAGTGCAG”, the binding signal is 65000 fluorescence intensity (a.u.). The value for “TCTAAACTAATCTAATCTAGCAACGCGATTTAGCCGATACCGGAGTCACCTAGTGCAG” was 9190 fluorescence intensity (a.u.); that for “ACAAACACGTAATAACATTAATTTCAATCTACACATCATACGGAGTCACCTAGTGCAG” was 9270 fluorescence intensity (a.u.). The value for “TTCCGATTATTATTTGTATTTATTAATTTAGGATTTCTCTCGGAGTCACCTAGTGCAG” was 8170 fluorescence intensity (a.u.).

Turning to “CCATTACGTGATCACAGATTGATCAAGAAATGCTTGACGACGGAGTCACCTAGTGCAG”, the binding signal is 19600 fluorescence intensity (a.u.). “TTAATTTACCGGATTCAATATTCCATATTTAGAAGTCACCCGGAGTCACCTAGTGCAG”: the binding signal is 3350 fluorescence intensity (a.u.). As to “AAATCATTAATAGTGCGTGATTAATTGAGTATTAATTATTCGGAGTCACCTAGTGCAG”, the binding signal was 8480 fluorescence intensity (a.u.). With “CTTTAGTCTCTGACACTAATTTAGAGTATTAAATATAGACCGGAGTCACCTAGTGCAG”, the binding signal was 3810 fluorescence intensity (a.u.). With “TAGATAGATAGATAGATATAGTTGGTGTGTTTGACCCTAGCGGAGTCACCTAGTGCAG”, the binding signal was 36400 fluorescence intensity (a.u.). Consider “ATTAATTAATTAGTGATCATACATAATTGAGGTGATTTATCGGAGTCACCTAGTGCAG”, for which the binding signal was 65000 fluorescence intensity (a.u.). Turning to “GCCTGCATTCATTTCCCTAATCAATCGGCTCGGATAATGTCGGAGTCACCTAGTGCAG”, the binding signal is 4450 fluorescence intensity (a.u.). The value for “ATTTAAATTTCCATCCTTAAATTTGAAGGTGATTTTGAGGCGGAGTCACCTAGTGCAG” was 21500 fluorescence intensity (a.u.); that for “ATGTAAATTACTTTTAGGCTTTATTGAATTACTTTTATATCGGAGTCACCTAGTGCAG” was 7630 fluorescence intensity (a.u.).

“GCTTTCAATAAAACTTCATTAATTGAGGCTAAAATGTTACCGGAGTCACCTAGTGCAG”: the binding signal is 5100 fluorescence intensity (a.u.). Take “TCAAATACTGCTGATTATACATACCCACATGTGTTGAATGCGGAGTCACCTAGTGCAG”: the binding signal is 3580 fluorescence intensity (a.u.).
